Measurements reported in the antibiotic and cytotoxicity screens of Wong et al. (2023).
Out of some 39,000 compounds screened, about 1,500 (3.8%) were called active. Only a selection was taken, and actives are over-represented in it overall.

tested on: HSkMC (human skeletal muscle cells); assay: cytotoxicity call (relative viability < 0.9); details: 10 µM

Row | SMILES | cytotoxicity call
1 | Cc1cc(Cl)cc2sc(N(Cc3ccccn3)C(=O)c3ccc(S(=O)(=O)N4CCCC4)cc3)nc12 | inactive
2 | C[C@@H](Oc1cc(-n2cnc3ccc(CN4CCN(C)CC4)cc32)sc1C(N)=O)c1ccccc1C(F)(F)F | active
3 | Cc1noc(C)c1S(=O)(=O)Nc1ccc2c(c1)C(=O)N([C@@H](C)CO)C[C@@H](C)[C@H](CN(C)Cc1ccc(C(F)(F)F)cc1)OCCCC[C@H](C)O2 | inactive
4 | C[C@H](CO)N1C[C@H](C)[C@H](CN(C)S(C)(=O)=O)Oc2ccc(NC(=O)Nc3ccc4c(c3)OCO4)cc2CC1=O | inactive
5 | C[C@@H]1CCCCO[C@@H](CN(C)Cc2ccc(C(F)(F)F)cc2)[C@H](C)CN([C@H](C)CO)C(=O)c2cc(NC(=O)Cc3ccccc3)ccc2O1 | active
6 | C[C@@H]1CCCCO[C@H](CN(C)S(=O)(=O)c2ccc(Cl)cc2)[C@@H](C)CN([C@H](C)CO)C(=O)c2cc(NC(=O)Nc3ccc4c(c3)OCO4)ccc2O1 | inactive
7 | C[C@H](CO)N1C[C@H](C)[C@H](CN(C)Cc2ccncc2)Oc2ccc(NC(=O)Nc3ccc(C(F)(F)F)cc3)cc2CC1=O | inactive
8 | O=C1OC2(c3ccccc31)c1cc(I)c(O)c(I)c1Oc1c2cc(I)c(O)c1I | active
9 | C[C@H](CO)N1C[C@H](C)[C@H](CN(C)Cc2cccc(C(F)(F)F)c2)Oc2ncc(-c3ccccc3)cc2C1=O | inactive
10 | Cc1ccc(S(=O)(=O)N(C)C[C@@H]2Oc3ccc(NC(=O)Cn4cnnn4)cc3CC(=O)N([C@@H](C)CO)C[C@H]2C)cc1 | inactive
11 | C[C@H](CO)N1C[C@H](C)[C@@H](CN(C)Cc2ccc(-c3ccccc3)cc2)Oc2c(NC(=O)CCCCCC(=O)Nc3ccccc3N)cccc2C1=O | inactive
12 | C[C@H](CO)N1C[C@H](C)[C@@H](CN(C)S(C)(=O)=O)Oc2cc(C#CCN(C)C)ccc2S1(=O)=O | inactive
13 | C[C@H](CO)N1C[C@H](C)[C@H](CN(C)S(=O)(=O)c2ccc(-n3cccn3)cc2)OCc2cn(nn2)CCCC1=O | inactive
14 | COc1ccc(S(=O)(=O)N2C[C@H](O)COC[C@@H]3O[C@H](CC(=O)N[C@@H]4CCN(Cc5ccccc5)C4)CC[C@H]32)cc1 | inactive
15 | CC(C)CC#Cc1ccc2c(c1)O[C@H](CN(C)C(=O)c1ccccn1)[C@@H](C)CN([C@H](C)CO)S2(=O)=O | inactive
16 | C[C@H]1CCCCO[C@@H](CN(C)C(=O)Nc2ccccc2)[C@@H](C)CN([C@@H](C)CO)C(=O)c2cc(NC(=O)NC3CCCCC3)ccc2O1 | inactive
17 | OC[C@H]1O[C@H](n2cnc3cncnc32)[C@@H](O)[C@@H]1O | active
18 | C[C@H]1CN([C@@H](C)CO)C(=O)Cc2cc(NC(=O)C3CCCCC3)ccc2O[C@H]1CN(C)Cc1ccc(Oc2ccccc2)cc1 | active
